# Test results as given in PubChem BioAssay AID1053206 (Broad Institute, 2014).
# Unmarked numbers belong to inactive results.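 Rule for the calls: active = compounds lowering delta-delta-Ct, meaning more Pax4 mRNA, with half-max potency at most twice the top tested dose; inconclusive = flat fit dropping 30 to 70 percent, or unreliable fit; inactive = the rest.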
# Assay: activators of Pax4 gene expression, dose response, mouse alpha TC1 cells, RT-qPCR, cherry-picks (AID 1053206)
# Conditions: Pax4 mRNA qPCR, 6 days, active compounds read low; at 19.5 µM unless noted
row,SMILES,max activity (delta-delta-Ct)
1,CO[C@@H](CN(C)Cc1cc(F)ccc1F)[C@@H](C)CN(C(=O)Nc1ccc(C(F)(F)F)cc1)[C@H](C)CO,-0.501% [at 10 µM]
2,C[C@@H]1CN([C@@H](C)CO)C(=O)Cc2cc(NC(=O)C3CCCCC3)ccc2O[C@@H]1CN(C)Cc1ccc(Cl)c(Cl)c1,-0.143% [at 1.2 µM]
3,O=S(=O)(c1ccc(F)cc1)N1C[C@@H]2N[C@H](C1)C2c1ccc(/C=C/c2ccccc2)cc1 (stereo partly drawn),-0.01% [at 10 µM]
4,C/C=C/c1ccc(C2[C@@H]3CN(C(=O)Nc4ccc(C(F)(F)F)cc4)C[C@H]2N3)cc1 (stereo partly drawn),-0.019%
5,C/C=C/c1ccc([C@H]2[C@@H](CO)N3C(=O)CN(Cc4ccc(F)cc4)C[C@@H]23)cc1,-0.008% [at 0.16 µM]
6,Cc1ccccc1S(=O)(=O)N1C[C@@H]2N[C@H](C1)C2c1ccc(-c2cccc(C#N)c2)cc1 (stereo partly drawn),-0.001% [at 2.6 µM]
7,COc1cc(CN2C[C@@H]3N[C@H](C2)C3c2ccc(-c3ccc(C#N)cc3)cc2)cc(OC)c1 (stereo partly drawn),-0.065%
8,CN(C)C(=O)c1cccc(-c2ccc(C3[C@@H]4CN(Cc5ccccc5F)C[C@H]3N4)cc2)c1 (stereo partly drawn),0.001% [at 5 µM]
9,C[C@H]1CNC(=O)[C@@H](Cc2ccc(C(F)(F)F)cc2)CCn2nncc2COC1,0.001% [at 0.16 µM]
10,COc1ccc(S(=O)(=O)Nc2ccc3c(c2)CC(=O)N([C@H](C)CO)C[C@H](C)[C@H](CN(C)Cc2ccc(C(=O)Nc4ccccc4N)cc2)O3)cc1,-0.17%
11,COc1cccc(-c2cccc(-c3nc(C(=O)Nc4ccc(-c5ccccc5)cc4)cc4c3[C@@H](CCO)N(S(=O)C(C)(C)C)C4)c2)c1 (stereo partly drawn),-0.152%
12,Fc1cccc(CN2C[C@@H]3N[C@H](C2)C3c2ccc(/C=C/c3ccccc3)cc2)c1 (stereo partly drawn),-3.37% [at 21 µM]
13,Cc1cccc(-c2ccc(C3[C@@H]4CN(Cc5cccc(F)c5)C[C@H]3N4)cc2)c1 (stereo partly drawn),-2.82%
14,C[C@H](CO)N1C[C@H](C)[C@@H](CN(C)Cc2ccccc2)Oc2c(NC(=O)Cc3cn(C)c4ccccc34)cccc2C1=O,-0.003% [at 10 µM]
15,N#Cc1cccc(-c2ccc(C3[C@@H]4CN(C(=O)Nc5ccc(C(F)(F)F)cc5)C[C@H]3N4)cc2)c1 (stereo partly drawn),-0.156%
16,C(=C\c1ccc(C2[C@@H]3CN(Cc4ccc5c(c4)OCO5)C[C@H]2N3)cc1)/c1ccccc1 (stereo partly drawn),-0.457%
17,CNC[C@@H]1Oc2cc(C#Cc3ccccc3OC)ccc2S(=O)(=O)N([C@H](C)CO)C[C@H]1C,-0.002% [at 0.6 µM]
18,COc1ccc2c3c(n(C)c2c1)[C@@H](CO)N(CC1CC1)CC31CN(C(=O)c2ccc3c(c2)OCO3)C1,-0.004% [at 0.038 µM]
